# Data taken from PubChem BioAssay (NCI).
# The panel holds about 79,000 compounds, 15% with a hit somewhere; the sample as a whole holds those more often. Values without a mark were called inactive. Calls of active or inactive are those of the source. Rule as the data show it: active = growth inhibition above about 70%; inactive = the rest.
# Key:
# [1] = NCI Yeast Anticancer Drug Screen. Data for the rad50 strain (AID 155);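 also: 0% = growth of vehicle-only cultures of the same strain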; conditions: S. cerevisiae rad50 strain growth inhibition, hits give high values
# Summary of the method: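 DNA repair mutant yeast, compound exposure, growth read-out; inhibition is taken relative to vehicle.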
# [2] = NCI Yeast Anticancer Drug Screen. Data for the mec2-1 strain (AID 157); conditions: S. cerevisiae mec2-1 strain, hits give high values
# Summary of the method: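 Growth inhibition is read against vehicle-treated controls after compound exposure of the mec2-1 yeast strain, which is defective in DNA damage repair or cell cycle control.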
# [3] = NCI Yeast Anticancer Drug Screen. Data for the sgs1 mgt1 strain (AID 161);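 also: 0% = growth of cultures given vehicle only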; conditions: S. cerevisiae sgs1 mgt1 strain, hits give high values
# Summary of the method: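 Yeast cells carrying a defined DNA-repair defect were exposed to test compounds. Growth inhibition was measured relative to vehicle-treated controls.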
# [4] = NCI Yeast Anticancer Drug Screen. Data for the cln2 rad14 strain (AID 165);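 also: 0% = growth equal to vehicle treated cultures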; conditions: S. cerevisiae cln2 rad14 strain, hits give high values
# Summary of the method: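 Growth inhibition, relative to vehicle-treated controls, is the read-out. The test organism is a yeast strain with defined genetic alterations, cln2 rad14.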
# [5] = NCI Yeast Anticancer Drug Screen. Data for the bub3 strain (AID 167); conditions: S. cerevisiae bub3 mutant strain, hits give high values
# Summary of the method: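 In this screen, a yeast mutant lacking normal mitotic checkpoint function is challenged with compound. Relative growth versus vehicle gives the inhibition value.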
# [6] = NCI Yeast Anticancer Drug Screen. Data for the mlh1 rad18 strain (AID 175); conditions: S. cerevisiae mlh1 rad18 strain growth inhibition, hits give high values
# Summary of the method: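 Cells of a genetically altered yeast strain, deficient in DNA damage repair, were treated with compound. Their growth was then compared with that of vehicle-treated cultures to give inhibition.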
# [7] = at 5.0 µM (retest, dose inferred, filed as 0.5)
# [8] = at 50.0 µM (retest, dose inferred, filed as 5.0)
Compound,"growth inhibition [1, 7]","growth inhibition [1, 8]",growth inhibition ([1]; at 50.0 µM),"growth inhibition [2, 7]","growth inhibition [2, 8]",growth inhibition ([2]; at 50.0 µM),"growth inhibition [3, 7]","growth inhibition [3, 8]",growth inhibition ([3]; at 50.0 µM),"growth inhibition [4, 7]","growth inhibition [4, 8]",growth inhibition ([4]; at 50.0 µM),"growth inhibition [5, 7]","growth inhibition [5, 8]",growth inhibition ([5]; at 50.0 µM),"growth inhibition [6, 7]","growth inhibition [6, 8]",growth inhibition ([6]; at 50.0 µM)
COc1cc(OC)c(C(c2cc3c(cc2O)OCO3)N2CCOCC2)c(OC)c1 (configuration not stated),2%,99% (active),57.9%,2%,98% (active),61.1%,-1%,98% (active),50.3%,0%,99% (active),23.7%,5%,99% (active),18.8%,-2%,99% (active),63.2%
CCOC(=O)N/N=C/c1ccc(N(C)CCC#N)cc1,7%,6%,-12%,-3%,12%,-26.9%,-4%,4%,55.2%,37%,17%,5.5%,22%,15%,1.1%,14%,24%,-3.6%
COC(=O)CS(=O)(=O)CCS(=O)(=O)CC(=O)OC,-4%,3%,-0.4%,-2%,8%,11.9%,-1%,14%,4.65%,-1%,1%,-1.25%,-1%,15%,60.1%,-3%,11%,20.4%
CC(=O)N1CC(C)CC2OC3(CCC4C5CCC6CC(O)CCC6(C)C5C(=O)C4C3C)C(C)C21 (configuration not stated),10%,98% (active),91.6% (active),1%,98% (active),93.7% (active),19%,97% (active),92.6% (active),26%,98% (active),92.5% (active),14%,98% (active),92.2% (active),-20%,98% (active),91.8% (active)
CN(C)C(=O)/N=c1\ss/c(=N\C(=S)N(C)C)n1-c1ccccc1,-1%,78% (active),68.2%,-9%,56%,45.8%,4%,95% (active),72% (active),-17%,29%,41.6%,-8%,50%,68.5%,9%,92% (active),62.2%
COc1cc2cc[n+]3c4ccc([N+](=O)[O-])cc4ccc3c2cc1OC,73% (active),81% (active),44.8%,14%,73% (active),55.5%,42%,80% (active),70% (active),31%,71% (active),68.3%,43%,81% (active),57.7%,66%,69%,46%
O=C1OC2(c3ccccc31)c1cc(I)c(O)c(I)c1Oc1c2cc(I)c(O)c1I,32%,99% (active),98.5% (active),61%,99% (active),99.3% (active),21%,56%,99.6% (active),15%,98% (active),98.8% (active),15%,99% (active),99.2% (active),62%,99% (active),98.7% (active)
[O-][n+]1c2ccccc2nc2cc(Cl)ccc21,-114%,11%,92.2% (active),-35%,-32%,21.6%,-53%,6%,68.5%,-64%,-46%,25.6%,-47%,-1%,48.1%,-105%,-17%,84.8% (active)
CC1=NC(c2ccccc2)(C2(c3ccccc3)C(c3ccccc3)=C2c2ccccc2)C(=O)O1 (configuration not stated),21%,21%,86% (active),25%,25%,88.8% (active),28%,28%,86.9% (active),23%,23%,89% (active),11%,11%,34.9%,27%,27%,86.6% (active)
